Shown are actives, neighbours in structure and some others; about 1.4% of the full set was active somewhere.
p-CIP stab down: p/CIP-EGFP fusion destabilizers, primary screen, fluorescence, F442A cells. Q05BA5. 16 h. decrease of EGFP signal, % at 10 µM. 290,000 compounds, 0.01% hits. AID 1984, 2009;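 active = EGFP signal decrease of at least 30% at 10 µM or well 3 SD below plate mean, unless failing retest; inactive = the rest, including hits failing retest or dose response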
V-ATPase pH: regulators of yeast V-ATPase proton pumping, primary screen, pHLuorin cytosolic pH fluorescence; S. cerevisiae; response, % at 10 µM; 350,000 compounds, 0.37% hits; AID 504577, 2011; in the data active = response mostly above about 7.3%, no sharp cut-off; inactive = mostly below about 5.4%; also: actives read high
Cardio protect: cardioprotection against H2O2-induced cell death, primary screen, uHTS, H9c2 cells, ATPLite luminescence; H9c2 cardiomyocytes, H2O2 injury protection, 2 h; protection from H2O2 cell death, % at 20 µM; 360,000 compounds, 0.63% hits;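 active = compounds giving at least 50% protection of heart cells from peroxide-induced death in the single-dose screen, raw or plate-pattern-corrected value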;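 also: 0% = DMSO wells with peroxide and 100% = DMSO wells without peroxide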
HSV augment: enhancers of HSV replication in host cells, fold increase, host cell viability. HSV replication augmentation in cells. maximum fold increase. 220,000 compounds, 0.005% hits. AID 1956, 2009; in the data active = maximum fold increase above about 1.5; inconclusive = no clear call, values can overlap the other calls; tested in PC3 cells
Yeast superoxide: reduction of superoxide in aged yeast, primary screen, HTS | superoxide response (% of plate mean), % at 10 µM | 330,000 compounds, 0.18% hits | S. cerevisiae aged cells, superoxide DHE fluorescence; active compounds read low;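 active = superoxide response under a set limit, about three screen SD below normal, cut at about 65% in these data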;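 also: yeast aged for seven days with compound at 30 °C before DHE staining; 100% = average MFI of all compound-treated wells on the plate with controls excluded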
beta cell repl: inducers of MIN6 beta-cell proliferation, primary screen, ATP luminescence, uHTS; AID 2380, 2010; MIN6 cells proliferation, ATPlite luminescence, 48 h; cells starved in 0.2% serum; 100% = growth in 10% serum; 330,000 compounds, 0.29% hits; proliferation, % at 10 µM;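 active = compounds whose signal lies at least 3.5 SD above the mean of all wells on their plate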;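 also: 0% = DMSO-treated cells in low-serum medium and 100% = 10% serum control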
* = called active by the depositor; i = inactive; ? = inconclusive; . = no result shown.

SMILES	p-CIP stab down	V-ATPase pH	Cardio protect	HSV augment	Yeast superoxide	beta cell repl
O=C(CSc1n[nH]c(-c2ccccc2)n1)c1ccc(O)c(O)c1	-13.1	-4.6	79.5*	i	97.1	-1.6
COc1ccc(C(=O)CN2C(=O)c3ccccc3C2=O)c(OC)c1C	-9.6	18.6*	-2.9	i	132.8	1.2
Cc1cc(C)c(C)c(S(=O)(=O)N2CCN(C(=O)c3cc(=O)[nH]c4ccccc34)CC2)c1C	-5.2	2.8	78.6*	i	101.6	-3.4
O=C(Nc1nc(-c2ccccn2)cs1)c1cccc(-n2cnnn2)c1	-16.3	1.4	67.8*	.	94.7	-5.3
O=C(Oc1ccc2cc(Br)ccc2c1)N1CCCCCC1	4.5	.	.	i	57.7*	-2.5
Cc1nc2c(c(=O)n1CCC1=CCCCC1)c1nc3ccccc3nc1n2/N=C/c1ccccc1	-11.6	-5.9	109.2*	i	99.5	-6.4
CCCNC(=O)c1ccc2c(=O)c(O)c(C)[nH]c2c1	-6.3	-8.3	5.8	i	103.0	-5.3
Cc1[nH]c2ccccc2c1C(=O)CSc1ncn[nH]1	-11.3	-138.7	4.7	i	96.3	-1.6
COc1ccccc1NC(=O)COc1cccc2c1CCNC2=O	.	-5.1	63.9*	.	102.8	4.3
O=C(CSc1nc2[nH]ncc2c(=O)n1-c1ccccc1)NCCc1ccccc1	-1.0	1.8	-1.6	i	98.0	1.0
Nc1c(Cl)cc(-c2[nH]c3cc(C(=O)NCCO)ccc3c(=O)c2O)cc1Cl	-11.0	-10.0	29.6	.	86.9	0.9
C[C@@H]1O[C@@H](OCCC(=O)O)[C@H](O)C[C@H]1O	.	-1.2	1.9	.	87.9	-1.7
Cc1nn(C)c(NC(=O)c2ccc(Cl)cc2Cl)c1Br	-5.1	0.7	7.6	.	80.9	5.5
O=C(NCCc1c[nH]c2ccccc12)C(=O)NCC(c1ccco1)N1CCN(c2ccccc2F)CC1 (configuration not stated)	1.5	4.9	62.6*	i	101.1	0.0
CN1C(=O)C(C)(C)c2cc(S(=O)(=O)N3CCC(C(=O)NCc4ccccc4Cl)CC3)ccc21	-7.3	1.5	-3.5	.	107.8	2.5
CCOC(=O)c1[nH]c2c(c1-c1ccccc1)C(=O)CC(c1ccc(OC)c(OC)c1)C2 (configuration not stated)	1.5	-0.6	7.8	i	100.2	-1.8
CCCc1cc(=O)n2[nH]c(-c3ccco3)nc2n1	-3.3	15.7*	-2.9	i	198.6	-4.6
CCOC(=O)N1CCN(C(=O)c2ccccc2CCc2ccccc2)CC1	1.3	1.7	4.7	i	107.4	-0.1
CC1(Cc2ccccc2C#N)C(=O)Nc2ccc(-c3ccccc3)cc21 (configuration not stated)	.	.	-3.5	.	.	.
CC(=O)N(C1=C(Cl)C(=O)c2ccccc2C1=O)C1CCCCC1	-43.7	140.8*	-18.7	?	122.7	-4.1
COc1ccc(-c2nc3c(c(SCC(=O)N4CCOCC4)n2)Cc2c(CO)cnc(C)c2O3)cc1	-10.2	-3.9	76.9*	.	85.7	-3.0
CC(=O)N1c2c(cc(Br)cc2S(=O)(=O)N2CCN(c3ccccc3F)CC2)CC1C (configuration not stated)	-37.0	-2.0	-5.1	.	108.1	0.0
O=C(COc1cccc2c1CCNC2=O)Nc1ccc(Cl)cc1	.	2.8	63.5*	.	.	-3.2
CCCc1ccc(O)c(N=Cc2cc(Br)cc(OCC)c2O)c1	-7.3	-0.1	71.3*	.	77.1	-5.8
Cc1ccc(C(=O)NCCc2nnc3ccc(NCc4ccc5c(c4)OCO5)nn23)cc1	-5.3	3.4	-0.3	.	88.3	-1.4
SMILES	p-CIP stab down	V-ATPase pH	Cardio protect	HSV augment	Yeast superoxide	beta cell repl
CCN(CC)C(=O)CSc1nc2c(sc(=S)n2-c2ccc(C)cc2C)c(=O)[nH]1	-8.4	3.5	7.9	.	91.9	-3.5
COc1ccc(C(CNC(=O)CCNS(=O)(=O)c2ccccc2)N2CCOCC2)cc1 (configuration not stated)	.	-0.9	12.2	.	.	.
Cc1ccc(S(=O)(=O)c2c[nH]c3cc4c(cc3c2=O)OCO4)cc1	6.5	.	.	i	109.0	-2.5
CCc1nc2ccc(C(=O)NCCN3CCNC3=O)cn2c1N(CC)CCOC	.	.	2.0	.	.	.
CCOC(=O)C1CCCN(C2CC(=O)N(c3ccccc3)C2=O)C1 (configuration not stated)	-0.6	-3.0	9.7	i	100.2	0.2
Nc1ncc(-c2ccccc2)n1CC1CCCO1 (configuration not stated)	-11.1	2.5	61.6*	i	92.1	-1.9
O=C(Cc1ccc(F)cc1)Nc1ccccc1Sc1ccccc1	-10.4	16.5*	0.3	i	89.6	0.0
O=C(Cn1[nH]c(=O)c2ccccc2c1=O)OCC(=O)N1CCCc2ccccc21	8.6	3.2	85.6*	i	98.5	1.6
Cc1ccc(S(=O)(=O)N2CCN(C(=O)c3cc(=O)[nH]c4ccccc34)CC2)c(C)c1	8.6	3.9	71.7*	i	96.4	-2.9
Cc1ccc(S(=O)(=O)N2CCOCC2)cc1C(=O)Nc1nc(-c2cccnc2)cs1	8.9	-7.0	9.7	i	92.2	-0.6
N/C(=N\NS(=O)(=O)c1ccccc1)c1ccccn1	.	-0.3	51.2*	.	102.3	-2.5
CCc1cccc2c(/C=N/NC(=O)c3cccc(S(=O)(=O)Nc4ccccc4Cl)c3)c[nH]c12	2.1	0.6	-4.3	i	97.2	-3.5
Cc1nc2ccc(NC(=O)c3ccc(Br)o3)cc2s1	0.6	6.1	-8.4	i	100.8	-4.6
COc1cc(-c2cnc3c(NC=O)cc(-c4ccccc4)cn23)cc(OC)c1OC	.	.	31.4	.	.	.
CC1CCCCC1NC(=O)CN1C(=O)CSc2cc(S(=O)(=O)N3CCCCCC3)ccc21 (configuration not stated)	-2.3	-3.4	12.5	i	110.2	0.0
O=C(c1ccco1)N1N=C(c2cccs2)CC1c1ccc(F)cc1 (configuration not stated)	3.2	5.3	6.6	i	102.8	-1.2
O=C(CNC(=O)C(c1ccccc1)c1ccccc1)N/N=C\c1cccc(O)c1	-8.4	-0.8	-0.6	i	115.5	-2.9
O=C1C=CC(=O)N1c1cccc(-c2ccccc2)c1	-39.0	32.4*	-16.0	i	80.9	-4.3
CC(c1nccs1)N(C)c1nc2nonc2nc1NC1CC1 (configuration not stated)	-4.1	2.4	5.6	i	94.7	-2.8
COc1ccc(-c2cc(NC=O)c3ncc(-c4cccc(C(C)=O)c4)n3c2)cc1	.	.	64.8*	.	.	.
CC1Cc2ccccc2N1C(=O)c1cc2c(=O)n3ccccc3nc2n1C (configuration not stated)	-18.7	2.1	66.1*	i	96.4	3.3
CN=c1scc(-c2ccccc2F)n1/N=C/c1ccc(O)c(O)c1O	10.5	-1.7	-13.1	?	.	.
CCOC(=O)c1cccc(NC(=O)CSc2nc3ccccc3c(=O)n2CC)c1	0.7	10.1	9.3	i	93.0	-1.7
